About 410 targets per protein were measured; listed, in parts, are those with the strongest signals and a random draw of the rest.
Assays:
Assay in all cases: glycan array binding signal (z-score within array); higher = stronger binding
Conditions in all cases: glycan notation: IUPAC condensed, linker removed; mutation: N288D, K313I
[1] = target: Fuc(a1-2)Gal(b1-3)GlcNAc(b1-3)[Fuc(a1-2)Gal(b1-3)GlcNAc(b1-6)]GalNAc
Method in brief: (§1)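 Negative Z-scores can be read as non-binding. The Z-score is calculated within each array and then averaged across arrays of one protein sequence at different concentrations or buffers and across linkers. Arrays, 3228 in all, were curated from the Consortium for Functional Glycomics database and kept only where the protein sequence was available.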

[2] = target: Fuc(a1-2)Gal(b1-3)GlcNAc(b1-3)[Gal(b1-4)GlcNAc(b1-6)]Gal(b1-4)Glc
Method in brief: as §1

[3] = target: Fuc(a1-2)Gal(b1-4)Fuc(a1-3)]GlcNAc(b1-2)Man(a1-3)[Fuc(a1-2)Gal(b1-4)[Fuc(a1-3)]GlcNAc(b1-2)Man(a1-6)]Man(b1-4)GlcNAc(b1-4)GlcNAc
Method in brief: as §1

[4] = target: Fuc(a1-2)Gal(b1-4)GlcNAc(b1-2)Man(a1-3)[Fuc(a1-2)Gal(b1-4)GlcNAc(b1-2)Man(a1-6)]Man(b1-4)GlcNAc(b1-4)GlcNAc
Method in brief: as §1

[5] = target: Fuc(a1-2)Gal6S(b1-3)GlcNAc
Method in brief: as §1

[6] = target: Fuc(a1-2)[GalNAc(a1-3)]Gal(b1-3)GlcNAc(b1-6)GalNAc
Method in brief: as §1

[7] = target: Fuc(a1-2)[GalNAc(a1-3)]Gal(b1-4)GlcNAc
Method in brief: as §1

[8] = target: Fuc(a1-2)[GalNAc(a1-3)]Gal(b1-4)GlcNAc(b1-3)GalNAc
Method in brief: as §1

[9] = target: Fuc(a1-2)[GalNAc(a1-3)]Gal(b1-4)[Fuc(a1-3)]GlcNAc(b1-3)GalNAc
Method in brief: as §1

[10] = target: Fuc(a1-2)[GalNAc(a1-4)]Gal(b1-4)GlcNAc
Method in brief: as §1

[11] = target: Fuc(a1-3)[Gal3S(b1-4)]GlcNAc
Method in brief: as §1

[12] = target: Gal(a1-3)Gal(b1-3)GlcNAc(b1-6)GalNAc
Method in brief: as §1

[13] = target: Gal(a1-3)Gal(b1-3)[Fuc(a1-4)]GlcNAc(b1-2)Man(a1-3)[Gal(a1-3)Gal(b1-3)[Fuc(a1-4)]GlcNAc(b1-2)Man(a1-6)]Man(b1-4)GlcNAc(b1-4)GlcNAc
Method in brief: as §1

[14] = target: Gal(b1-3)GalNAc(a1-3)[Fuc(a1-2)]Gal(b1-4)Glc
Method in brief: as §1

[15] = target: Gal(b1-3)GlcNAc(b1-3)Gal(b1-4)GlcNAc(b1-2)[Gal(b1-3)GlcNAc(b1-3)Gal(b1-4)GlcNAc(b1-6)]Man(a1-6)[Gal(b1-3)GlcNAc(b1-3)Gal(b1-4)GlcNAc(b1-2)Man(a1-3)]Man(b1-4)GlcNAc(b1-4)[Fuc(a1-6)]GlcNAc
Method in brief: as §1

[16] = target: Gal(b1-3)GlcNAc(b1-3)Gal(b1-4)GlcNAc(b1-3)Gal(b1-4)GlcNAc(b1-2)[Gal(b1-3)GlcNAc(b1-3)Gal(b1-4)GlcNAc(b1-3)Gal(b1-4)GlcNAc(b1-6)]Man(a1-6)[Gal(b1-3)GlcNAc(b1-3)Gal(b1-4)GlcNAc(b1-3)Gal(b1-4)GlcNAc(b1-2)Man(a1-3)]Man(b1-4)GlcNAc(b1-4)[Fuc(a1-6)]GlcNAc
Method in brief: as §1

[17] = target: Gal(b1-3)[Neu5Ac(a2-6)]GalNAc
Method in brief: as §1

[18] = target: Gal(b1-4)GlcNAc(b1-2)Man(a1-3)[GlcNAc(b1-4)][Gal(b1-4)GlcNAc(b1-2)Man(a1-6)]Man(b1-4)GlcNAc(b1-4)GlcNAc
Method in brief: as §1

[19] = target: Gal(b1-4)GlcNAc(b1-2)[Gal(b1-4)GlcNAc(b1-4)]Man(a1-3)[Gal(b1-4)GlcNAc(b1-2)[Gal(b1-4)GlcNAc(b1-6)]Man(a1-6)]Man(b1-4)GlcNAc(b1-4)GlcNAc
Method in brief: as §1

[20] = target: Gal3S(b1-4)[Fuc(a1-3)]GlcNAc6S
Method in brief: as §1

Gal3S4S(b1-4)GlcNAc = target: Gal3S4S(b1-4)GlcNAc
Method in brief: as §1

Gal3S6S(b1-4)GlcNAc = target: Gal3S6S(b1-4)GlcNAc
Method in brief: as §1

GalNAc(b1-3)Gal = target: GalNAc(b1-3)Gal
Method in brief: as §1

[21] = target: GalNAc(b1-4)GlcNAc(b1-2)Man(a1-3)[GalNAc(b1-4)GlcNAc(b1-2)Man(a1-6)]Man(b1-4)GlcNAc(b1-4)GlcNAc
Method in brief: as §1

GalNAc(b1-6)GalNAc = target: GalNAc(b1-6)GalNAc
Method in brief: as §1

[22] = target: GalNAc3S(b1-4)[Fuc(a1-3)]GlcNAc
Method in brief: as §1

[23] = target: GlcNAc(a1-4)Gal(b1-4)GlcNAc(b1-3)Gal(b1-4)Glc
Method in brief: as §1

[24] = target: GlcNAc(a1-6)Gal(b1-4)GlcNAc
Method in brief: as §1

[25] = target: GlcNAc(b1-2)Man(a1-3)[GlcNAc(b1-4)][GlcNAc(b1-2)Man(a1-6)]Man(b1-4)GlcNAc(b1-4)[Fuc(a1-6)]GlcNAc
Method in brief: as §1

[26] = target: GlcNAc(b1-2)[GlcNAc(b1-4)]Man(a1-3)[GlcNAc(b1-2)Man(a1-6)]Man(b1-4)GlcNAc(b1-4)GlcNAc
Method in brief: as §1

B1: Langerin (Homo sapiens), Q9UJ71 (protein)
chain: STLNAQIPELKSDLEKASALNTKIRALQGSLENMSKLLKRQNDILQVVSQGWKYFKGNFYYFSLIPKTWYSAEQFCVSRNSHLTSVTSESEQEFLYKTAGGLIYWIGLTKAGMEGDWSWVDDTPFNKVQSARFWIPGEPNDAGNNEHCGNIKAPSLQAWNDAPCDITFLFICKRPYVPSEP
glycan array binding signal (z-score) [1]: 0.215 | glycan array binding signal (z-score) [2]: -0.246 | glycan array binding signal (z-score) [3]: -0.237 | glycan array binding signal (z-score) [4]: -0.023 | glycan array binding signal (z-score) [5]: -0.321 | glycan array binding signal (z-score) [6]: 0.089 | glycan array binding signal (z-score) [7]: -0.27 | glycan array binding signal (z-score) [8]: -0.041 | glycan array binding signal (z-score) [9]: 1.92 | glycan array binding signal (z-score) [10]: -0.285 | glycan array binding signal (z-score) [11]: 0.041 | glycan array binding signal (z-score) [12]: 10.4 | glycan array binding signal (z-score) [13]: -0.042 | glycan array binding signal (z-score) [14]: -0.171 | glycan array binding signal (z-score) [15]: 5.7 | glycan array binding signal (z-score) [16]: 7.74 | glycan array binding signal (z-score) [17]: -0.085 | glycan array binding signal (z-score) [18]: -0.237 | glycan array binding signal (z-score) [19]: -0.351 | glycan array binding signal (z-score) [20]: -0.1 | glycan array binding signal (z-score) (Gal3S4S(b1-4)GlcNAc): -0.333 | glycan array binding signal (z-score) (Gal3S6S(b1-4)GlcNAc): -0.209 | glycan array binding signal (z-score) (GalNAc(b1-3)Gal): -0.289 | glycan array binding signal (z-score) [21]: -0.176 | glycan array binding signal (z-score) (GalNAc(b1-6)GalNAc): -0.255 | glycan array binding signal (z-score) [22]: 0.095 | glycan array binding signal (z-score) [23]: -0.192 | glycan array binding signal (z-score) [24]: -0.229 | glycan array binding signal (z-score) [25]: 1.18 | glycan array binding signal (z-score) [26]: 0.028

Source: the supplement of paper PMC8728848
